Screen size: about 63,000 compounds; about 1,100 (1.7%) were called active. Only a selection was taken, and actives are over-represented in it overall. Measured potencies and affinities stand elsewhere. Values without a mark were called inactive. No stated cut-off is given here; in the data, active means cytotoxicity above about 50%; inactive means the rest.
Test: cytotoxicity in HPDE-C7 cells, cell-based, fluorescence, HTS (AID 430);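 further: cells exposed to compound for 48 hours before viability readout; 0% = vehicle and 100% = reference cytotoxic drug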
Details: HPDE-C7 pancreatic duct cells viability, at 10 µM, hits give high values

Row | Compound | cytotoxicity
1 | O=C(Cc1ccc(Cl)cc1)Nc1ccc(N2CCN(C(=O)c3ccco3)CC2)c(Cl)c1 | 19.6%
2 | COc1ccc(N(CC(=O)Nc2cc(Cl)ccc2OC)S(=O)(=O)c2c(C)noc2C)cc1 | 73.4% (active)
3 | Cc1cc(C)nc(NC(=O)NS(=O)(=O)N2CCCCCC2)n1 | -13.1%
4 | O=C(c1cccc(F)c1)N1CCN(c2cccc(Cl)c2)CC1 | 36.5%
5 | COc1ccc(OC)c(NC(=O)c2cc(-c3cc(Cl)ccc3O)n[nH]2)c1 | 12.2%
6 | N#CCCCSc1nnc(-c2ccc(Cl)cc2)n1-c1ccccc1 | -20.2%
7 | COc1ccc(NC(=O)C(Cc2ccccc2)NC(=O)c2ccco2)cc1OC (stereo unspecified) | -0.4%
8 | CCOC(=O)C1=C(C)N=C2SC(C)C(=O)N2C1/C=C/c1ccccc1OC (stereo unspecified) | -8.3%
9 | Cc1nc2ccccc2nc1CSc1nncs1 | 3.3%
10 | Cc1cc(C(=O)N2CC(C)CC(C)C2)n(-c2ccccc2)n1 (stereo unspecified) | -6.9%
11 | CCCCSc1nc2c(cnn2-c2ccc(F)cc2)c(=O)[nH]1 | -30.5%
12 | CCOc1ccc(OC(=O)c2cccnc2)cc1 | 4.1%
13 | COc1nc(NC23CC4CC(CC(C4)C2)C3)nc(OC)n1 | -8%
14 | CCc1nnc(NC(=O)c2ccc(S(=O)(=O)N(CC(C)C)CC(C)C)cc2)o1 | 48.8%
15 | Cn1c(NCCCO)nc2c(c1=O)C1(CCCCC1)Cc1ccccc1-2 | 53.9% (active)
16 | CCOc1ccc(OCC)c(S(=O)(=O)N2CCCCC2C)c1 (stereo unspecified) | -8.3%
17 | CCOc1ccc(NS(=O)(=O)c2ccc3[nH]c(=O)oc3c2)cc1 | -0.3%
18 | COc1ccc(CCNC(=O)CN(C2CCCCC2)S(C)(=O)=O)cc1OC | -1%
19 | CCC(C)OC(=O)c1[nH]c2c(c1C)C(=O)CC(c1ccc(N(C)C)cc1)C2 (stereo unspecified) | 11.5%
20 | O=C(Nc1ccc(-c2nc3ccccc3o2)cc1)C1CCCO1 (stereo unspecified) | 2.5%
21 | COc1cc(C2=NOC(C(=O)NCc3ccco3)C2)cc(OC)c1OC (stereo unspecified) | 32.6%
22 | O=S(=O)(/C=C/c1ccccc1)n1cnc2ccccc21 | 22.4%
23 | CS(=O)(=O)N1CCc2cc(C(=O)O)ccc21 | -2.9%
24 | CCOc1ccc(C2C=C(c3ccc(C)cc3)Nc3nnnn32)cc1 (stereo unspecified) | -0.9%

Row | Compound | cytotoxicity
25 | CCOC(=O)C1CCCN(Cc2ccc(OC)cc2OC)C1 (stereo unspecified) | 8.6%
26 | Cc1nc(N2CCCC2)c2nnn(Cc3ccccc3Cl)c2n1 | -10.9%
27 | Cc1cc(NC(=O)c2c(-c3ccccc3Cl)noc2C)no1 | -12.4%
28 | COC(=O)c1[nH]c2cc(OC)c(OC)cc2c1NC(=O)c1cccc(OC)c1 | -10.5%
29 | COc1ccc(C2CC(C(F)(F)F)n3nc(C(=O)Nc4ccc5c(c4)OCO5)cc3N2)cc1 (stereo unspecified) | -7%
30 | Cn1c(OCc2cccnc2)nc2c1c(=O)n(Cc1ccc(Cl)cc1)c(=O)n2C | 44%
31 | CCCCOc1ccc(C(=O)Nc2ccncc2)cc1 | 7.8%
32 | Cn1c(=O)c2c(SCC(=O)N3CCC(Cc4ccccc4)CC3)nc(C3CC3)nc2n(C)c1=O | -3.8%
33 | O=C1NC(NS(=O)(=O)c2ccccc2)(C(F)(F)F)C(=O)N1Cc1cccnc1 (stereo unspecified) | -8.4%
34 | COc1ccc(N2CCN(C(=O)c3cn(C)c(=O)c4c3c3ccccc3n4C)CC2)cc1 | 10.1%
35 | CCCC(=O)n1nc(-c2ccc(OC)cc2)nc1N | 11.5%
36 | COc1ccc(NS(=O)(=O)c2cc(C)ccc2OC)cc1OC | 10.3%
37 | CCOC(=O)N1CCN(c2c(N3CCC(N4CCCCC4)CC3)c(=O)c2=O)CC1 | 10.5%
38 | CC(C)NC(=O)c1ccccc1NC(=O)CCS(=O)(=O)Cc1ccccc1 | -16.4%
39 | CC(=O)Nc1nc(C)nc(-c2ccccc2)c1C(C)=O | -1.8%
40 | Cn1c(N2CCCC2)nc2c1c(=O)n(Cc1ccc(Cl)cc1)c(=O)n2C | 1.7%
41 | Cn1c(CNC(=O)c2ccc(F)cc2)nc2ccccc21 | 0.8%
42 | Cc1cccc(NC(=O)c2cc3c(n(-c4ccccc4)c2=O)CCCC3=O)n1 | 9.4%
43 | CCCc1ccc(OCC(=O)O)cc1 | 3%
44 | CCOc1ccc(-c2n[nH]c(C)c2-c2ccccc2OC)c(O)c1 | -12.5%
45 | Cc1ccccc1NC(=O)C1CCCN(S(=O)(=O)c2cnc[nH]2)C1 (stereo unspecified) | -5.3%
46 | Clc1ccccc1CN(Cc1ccccc1)c1ncnc2nc[nH]c12 | 82.7% (active)
47 | O=S(=O)(NCc1ccco1)c1cccc2cccnc12 | 15.9%
48 | O=C1CC(O)(C(F)(F)F)Oc2c1ccc1ccccc21 (stereo unspecified) | 82.3% (active)

Row | Compound | cytotoxicity
49 | Cc1ccnc(Sc2nc3c(c(=O)[nH]c(=O)n3C)n2CCCc2ccccc2)n1 | -9.5%
50 | c1ccc(Cn2ncc3c(NCc4ccco4)ncnc32)cc1 | 8.9%
51 | COC(=O)c1ccccc1NC(=O)CSc1nnc(CNS(=O)(=O)c2ccc(C)cc2)n1C | -12.6%
52 | CCCOCCOC(=O)C1=C(C)NC(=O)NC1c1cc(Cl)c(O)c(OC)c1 (stereo unspecified) | -9.1%
53 | COC(=O)c1ccc(C(=O)OC)c(NC(=O)c2cnc3n(c2=O)CCS3)c1 | -7.2%
54 | CCc1nnc(NC(=O)c2ccc(S(=O)(=O)N3CCCCC3C)cc2)s1 (stereo unspecified) | -15%
55 | Cn1c(=O)cc(SCC(=O)NCc2ccco2)c2ccccc21 | -4.4%
56 | COC(=O)c1cc(OC)c(OC)cc1N=CC1=C(O)CC(C)(C)CC1=O | 10.3%
57 | Cc1cc(=O)[nH]c(SCCOc2cccc(C(F)(F)F)c2)n1 | -4.8%
58 | COc1ccc(C(=O)c2ccc(N(C)C)cc2)c(OC)c1 | 68.7% (active)
59 | COc1ccc(CC(=O)Nc2ccc(-c3noc(-c4cccc(OC)c4)n3)cc2)cc1 | 1%
60 | CCN(CC)c1ccc2cc(-c3nc4ccccc4n3C)c(=O)oc2c1 | 67% (active)
61 | Cc1ccc(-n2ncc3c(NCc4ccco4)ncnc32)c(C)c1 | -6.7%
62 | O=C(NCc1ccccn1)c1ccc(COc2ccc(Cl)cc2)o1 | 4.2%
63 | COc1ccc(-c2cc3ccccc3n2CC(O)CNC(CO)(CO)CO)cc1 (stereo unspecified) | 6.1%
64 | COc1ccc(C(N)=O)cc1N | -18.1%
65 | O=C(O)c1ccc2c3c(ncnc13)-c1ccccc1C2=O | 75.6% (active)
66 | N=c1c2c(-c3ccccc3)c(-c3ccccc3)n(Cc3ccco3)c2ncn1CCN1CCOCC1 | 29.6%
67 | Cc1ccc(Nc2cc(C)nn2-c2nc(C)cc(=O)[nH]2)cc1 | 102% (active)
68 | Cc1cc(NC(=O)C2CCCN(S(=O)(=O)c3c(C)noc3C)C2)no1 (stereo unspecified) | 9.5%
69 | Cc1ccc(-n2cc(-c3ccccc3)[nH]c2=O)cc1F | -20.5%
70 | CNc1oc(-c2ccccc2Cl)nc1C#N | -3.8%
71 | NC(=O)c1cc(-c2ccccc2)nc(N2CCOCC2)n1 | 11.3%
72 | Cc1ccnc(NC(=O)C2CCN(S(=O)(=O)c3cccc4nsnc34)CC2)c1 | -8.3%

Row | Compound | cytotoxicity
73 | COCCNC(=O)c1ccccc1NC(=O)c1ccc(OC)c(OC)c1 | -2.2%
74 | COc1ccc(-n2nc(C(=O)NCc3ccco3)c3c4ccccc4n(C)c3c2=O)cc1Cl | 2.9%
75 | O=C(NC1CCN(C(=O)N2c3ccccc3Sc3ccccc32)CC1)c1ccco1 | -12.6%
76 | COc1ccc(NS(=O)(=O)c2ccc3oc4ccccc4c3c2)cn1 | 25.3%
77 | CC(=O)Oc1cccc2c1C(=O)c1c(OC(C)=O)cc(C(=O)O)cc1C2=O | 25.5%
78 | CC(C)CCNC(=O)c1cccc(Cl)c1 | 1.2%
79 | Cc1cccc(OCC(=O)Nc2cc(C)ccc2O)c1 | -6%
80 | CCCCCCOC(=O)C(C#N)c1nc2ccccc2nc1N1CCCCC1 (stereo unspecified) | -47.4%
81 | C/C=C/c1ccc(OC)c(OC(C)=O)c1 | -5.1%
82 | C/C=C/COC(=O)c1[nH]c2c(c1C)C(=O)CC(c1ccco1)C2 (stereo unspecified) | 63.7% (active)
83 | COC(=O)C1(C)Nc2ccccc2C(=O)N1c1ccccc1C (stereo unspecified) | 2.8%
84 | CCOC(=O)C1=C(N)N(c2ccccc2Oc2ccccc2)C(=O)C1 | 3.7%
85 | CCNc1ccc(C(=O)OCC)cc1NC(=O)c1cccc(S(=O)(=O)N2CCOCC2)c1 | 1.8%
86 | COn1cnnc1-c1ccccc1 | -8.8%
87 | Cc1cccc(C(=O)OCc2cc3ccccc3[nH]c2=O)c1 | 8.5%
88 | COc1ccc(N2CCN(C(c3ccccc3OC)c3nnnn3Cc3ccco3)CC2)cc1 (stereo unspecified) | -1.6%
89 | CCCS(=O)(=O)N1CCC(C(=O)N2CCC(Cc3ccccc3)CC2)CC1 | 79.7% (active)
90 | COc1cc(-c2csc(N3CCOCC3)n2)cc(OC)c1OC | 4.3%
91 | COc1ccc(Cn2c(C)nc3oc4cc(OC)ccc4c(=O)c3c2=O)cc1 | -21%
92 | CCn1ncc(C2=NOC(C(=O)NCc3ccc(OC)cc3)C2)c1C (stereo unspecified) | 21.2%
93 | Cc1nc2ccccc2c2oc(C(=O)N3CCc4ccccc43)cc12 | 0.3%
94 | COc1cccc(-c2nc(NCC3CCCO3)c3ccccc3n2)c1O (stereo unspecified) | 52.2% (active)
95 | Cn1c(NCC(O)c2ccccc2)nc2c1c(=O)n(Cc1ccc(Cl)c(Cl)c1)c(=O)n2C (stereo unspecified) | 69% (active)
96 | CCCCCC(=O)N1CCN(c2ccc(C(C)=O)cc2F)CC1 | -3.3%

From PubChem BioAssay AID430 (Sanford-Burnham Center for Chemical Genomics, 2006)
